The list is not random: actives were taken first. Their share in the collection is about 2.1%.
HIF act: HIF pathway transcriptional activation; U2OS HRE-luciferase reporter, luminescence; normalized: DMSO 0%, desferrioxamine 100%; 0.32% of 300,000 active; activation, % at 7.5 µM (by protocol);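 active = mean activation of at least 10% of the iron chelator positive control signal, with at least half of replicates also reaching 10%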
aSyn 5UTR inh: MLPCN primary screen, SNCA 5' untranslated region; inhibition, % (tested at 7.5 µM); AID 1813; 0.82% of 300,000 active; alpha-synuclein 5'UTR reporter, inhibitor activity; in the data active = inhibition above about 60%;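 note: H4 neuroglioblastoma cells stably carrying SNCA 5'UTR luciferase fusion; 0% = DMSO wells and 100% = positive control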
Platelet DG rel: platelet dense granule release activity. human platelet-rich plasma, SFLLRN dense granule ATP release, luminescence. inhibition, %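 (compounds screened at 7.5 µM in platelet-rich plasma)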. 0.22% of 300,000 active;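 active = mean replicate score, as percent of positive control, at or above 50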
KLF5 inhibitor: kruppel-like factor 5 inhibition. DLD-1 KLF5 promoter-luciferase reporter, luminescence. inhibition, % at 5 µM. 0.23% of 290,000 active;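 active = inhibition above a per-plate limit of that plate's mean compound inhibition plus 3 SD, cut at about 60% in these data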;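 note: 0% = DMSO wells and 100% = LY294002 at 200 µM; higher means less KLF5 promoter-driven luciferase light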
Wee1 stabilizer: blocks degradation of human Wee1 kinase; P30291; reporter increase, % at 5 µM; AID 1321; HeLa Luc-Wee1K328M stability, luciferase luminescence; 100% = proteasome inhibitor MG132 effect; 1.2% of 220,000 active;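 active = activation above the mean of all tested compounds plus 3 SD, set per screening run, cut at about 8.8% in these data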;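 note: cells exposed to compound for 20 h before luminescence read; 0% = DMSO alone and 100% = MG132 at 30 µM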
Target sequence (P30291 whole entry K328M): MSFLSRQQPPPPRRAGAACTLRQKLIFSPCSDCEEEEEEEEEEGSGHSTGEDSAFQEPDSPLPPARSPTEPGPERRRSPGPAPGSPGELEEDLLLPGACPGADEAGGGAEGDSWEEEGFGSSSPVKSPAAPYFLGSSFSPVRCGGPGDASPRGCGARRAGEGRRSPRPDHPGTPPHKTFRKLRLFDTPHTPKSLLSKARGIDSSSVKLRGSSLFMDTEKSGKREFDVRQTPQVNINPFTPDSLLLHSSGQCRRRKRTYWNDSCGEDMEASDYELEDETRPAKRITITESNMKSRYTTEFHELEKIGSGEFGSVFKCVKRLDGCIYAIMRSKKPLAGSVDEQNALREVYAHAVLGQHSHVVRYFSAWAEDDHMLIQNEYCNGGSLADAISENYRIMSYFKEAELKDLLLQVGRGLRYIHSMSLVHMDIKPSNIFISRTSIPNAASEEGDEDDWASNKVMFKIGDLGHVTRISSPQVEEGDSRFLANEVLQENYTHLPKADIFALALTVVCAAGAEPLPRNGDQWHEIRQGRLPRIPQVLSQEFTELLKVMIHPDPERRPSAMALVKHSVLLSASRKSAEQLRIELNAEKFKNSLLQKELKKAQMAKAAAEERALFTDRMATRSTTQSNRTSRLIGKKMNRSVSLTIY
* hit, by the source's call; ? = inconclusive; nt = no result shown.

SMILES | HIF act | aSyn 5UTR inh | Platelet DG rel | KLF5 inhibitor | Wee1 stabilizer
Cc1noc(C)c1CSc1nc2[nH]ncc2c(=O)n1-c1ccccc1 | 0 | ? | 7 | 74* | 0
CC(C)NC(=O)c1onc(CSc2ccc(F)cc2)c1C(=O)NC(C)C | 0 | 16 | 1 | nt | nt
CCCN1CCc2c(sc(NC(=O)C3CCN(S(=O)(=O)c4cccs4)CC3)c2C(N)=O)C1 | -1 | -9 | 7 | nt | nt
COC(=O)C[C@](O)(CCCC(C)(C)O)C(=O)O[C@@H]1C(OC)=C[C@]23CCCN2CCc2cc4c(cc2[C@H]13)OCO4 | -3 | 127* | 1 | nt | nt
Cc1ccccc1NN=Nc1nc2c([nH]1)c(=O)n(C)c(=O)n2C | nt | nt | nt | -7 | 12*
CCOC(=O)CSc1nc(C(C)(C)C)nc2ccccc12 | 1 | 13 | 6 | -4 | 1
O=C(CSCc1ccco1)c1cccs1 | 2 | -174 | 85* | -37 | -1
O=C(COC(=O)c1c[nH]c(=O)[nH]c1=O)Nc1ccccc1F | -1 | 7 | 22 | 0 | -1
C/C(=N\NC(=O)C(c1ccccc1)c1ccccc1)c1ccccn1 | 0 | 80* | 8 | 13 | -2
Cc1ccccc1CN1CCN(S(C)(=O)=O)CC1 | 0 | 14 | -1 | 2 | 2
FC(F)(F)c1ccc(-c2nc(=S)[nH][nH]2)cc1 | 96* | -7 | 3 | -42 | -3
O=C1CCCc2c1[nH]c1ccc(Cl)cc21 | 0 | 63* | 11 | -21 | 1
CC(C)C[C@H](NC(=O)c1cc2cc(Cl)ccc2n1C)C(=O)N1CCC(C(=O)O)CC1 | -1 | 3 | 15 | -41 | nt
COc1ccc(CCNC(=O)CCC(=O)N2CC(C)Oc3ccccc32)cc1OC (centres undefined) | 0 | -4 | -3 | 6 | nt
C/C(=N\NC(=O)c1cc(-c2cccs2)nc2ccccc12)c1ccccn1 | 2 | 79* | -4 | -1 | -1
Cc1sc2nc(SCC(=O)NCc3ccco3)n(C)c(=O)c2c1C | 0 | 1 | -14 | 7 | 0
COc1ccc(-n2c(N)c(C(=O)NCC3CCCO3)sc2=S)cc1 (centres undefined) | 0 | 12 | -8 | -3 | 10*
NNC(=O)c1[nH]c2ccc(Cl)cc2c1-c1ccccc1 | 5 | 77* | 22 | -16 | 0
CCCOc1ccc(-c2nnc(-c3cccs3)o2)cc1 | -1 | 45 | 1 | -183 | 1
CS(=O)(=O)c1cccc(-c2nnc(NC(=O)C3=COCCO3)o2)c1 | 1 | 4 | nt | nt | nt
Cc1ccc(Nc2c(F)c(F)c(F)c(F)c2C(=O)O)cc1 | 0 | 3 | -1 | -27 | 13*
O=C(OCCN(C1=NS(=O)(=O)c2ccccc21)c1ccccc1Cl)c1ccc(Cl)cc1 | 0 | -2 | 0 | -24 | 9.7*
Cc1csc(NC(=O)c2cn3ccccc3n2)n1 | -3 | 82* | 57* | 50 | -3
CN(C)c1ccc(-c2nn3c(-c4ccccc4Cl)nnc3s2)cc1 | 0 | 82* | 1 | 23 | 7
COC(CNC(=O)CCc1c(C)nc2c(c(C)nn2-c2ccc(C)cc2)c1C)OC | -1 | 12 | 1 | 15 | nt
SMILES | HIF act | aSyn 5UTR inh | Platelet DG rel | KLF5 inhibitor | Wee1 stabilizer
COC(=O)C(Cc1c[nH]c2ccccc12)NC(=O)c1cccs1 (centres undefined) | 0 | 14 | -12 | -5 | -2
CC(C1CC1)N(Cc1ccccc1)C(=S)Nc1cccc(C(F)(F)F)c1 (centres undefined) | -1 | 11 | 24 | -12 | 2
COC(=O)C1=C(C)NC2=C(C(=O)c3ccccc32)C1c1cccc(OC)c1 (centres undefined) | 0 | -14 | 6 | -31 | 0
CCCn1c(SCC(=O)OCC)nc(C(F)(F)F)cc1=O | -1 | -4 | -7 | -16 | -2
O=C(c1ccccc1)c1cnc(-c2ccccc2)s1 | 0 | -99 | 5 | -118 | 10*
COc1ccccc1C(=O)Nc1ccc2c(c1)CCCN2C(=O)c1ccccc1 | 1 | -36 | 54* | -15 | nt
COc1ccc2cc3c(N)nn(C(=O)c4ccc(F)cc4)c3nc2c1 | 2 | -6 | 14 | -30 | 0
CC(C)COC(=O)/C(C#N)=C/c1cn(Cc2ccccc2)c2ccccc12 | 0 | 80* | 8 | 2 | 8
CCNc1nc2ccccc2[nH]1 | 0 | -20 | nt | -2 | 9.8*
CCCNC(=O)COc1coc(CN2CCN(c3ccccc3OC)CC2)cc1=O | 0 | -13 | -2 | -26 | nt
O=C(NC1CCCC1)C1CCN(C(=O)c2cccc(Cl)c2)CC1 | 1 | -6 | -4 | 8 | nt
COc1ccc(-c2cc(C(F)(F)F)nc(S(=O)(=O)CCCC(=O)Nc3cc(C)on3)n2)cc1OC | 12* | -3 | -1 | -30 | -1
CC(C)CN(C(=O)COC(=O)CNC(=O)c1ccccc1F)C1CCS(=O)(=O)C1 (centres undefined) | 0 | 8 | 1 | -32 | -3
COc1ccc(-c2nc(-c3cccs3)no2)cc1 | -3 | 83* | 32 | -5 | -1
CCC(C)[C@H](NC(=O)C1CC(=O)N(c2ccc3c(c2)OCCO3)C1)C(=O)N1CCCCC1 (some centres undefined) | 0 | 0 | 5 | -24 | nt
COc1ccc2c(c1)C(=O)CC(O)(C(F)F)O2 (centres undefined) | 0 | 2 | -3 | 1 | 9.8*
O=[N+]([O-])c1c(Nc2cccc(O)c2)cc(Cl)c2nonc12 | -2 | 25 | 60* | 4 | nt
COCC(=O)NC1CCN(CC(=O)Nc2ccccc2[N+](=O)[O-])CC1 | 0 | 16 | -7 | -57 | 0
CC(=O)Nc1ccc2c(c1)CCCC2=O | 9.6* | -21 | -13 | -4 | -2
COc1cccc(COc2ccc3c(C)cc(=O)oc3c2)c1 | 5 | -164 | 3 | -183 | nt
COCc1c(C(=O)N/N=C/c2ccc(C)o2)nnn1-c1nonc1N | 0 | 4 | 2 | -20 | nt
CC(=O)Nc1ccc2c(c1)CCCC2 | 0 | -10 | -2 | -11 | 0
CCN(CC)c1ccc(/C=N/NC(=O)CNC(=O)C2COc3ccccc3O2)c(O)c1 (centres undefined) | 19* | 55 | 2 | 60 | nt
O=C(CSc1c[nH]c2ccccc12)NCc1ccc2c(c1)OCO2 | 44* | -16 | 2 | -36 | -3
COC(=O)C(CCSC)NC(=O)c1cn(-c2ccc(OC)cc2)c(=O)c2ccccc12 (centres undefined) | -2 | 15 | -6 | -51 | nt
CC1CCN(Cc2nnnn2CCCC(=O)NCCc2cnn(C)c2)CC1 | 67* | -8 | -6 | 11 | nt
O=c1c2c(-c3cccs3)csc2ncn1-c1ccc(Br)cc1 | 0 | 23 | -7 | 16 | 9.1*
